Drawing on PubChem BioAssay (Tox21), this text covers Potency for eight compounds.

Assay [1] can be described thus: qHTS RealTime-Glo MT Cell Viability Assay in HEK293 cells - 0 hour (AID 1224880). Further: top concentration of the series differs between compounds; nearly all actives have a fitted effect of over 45% in size. The essentials:
(§1)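 Viable HEK293 cells reduce a cell-permeant prosubstrate; the product diffuses out and is consumed by NanoLuc in the medium to give light. Compounds went in after a 5 h incubation and plates were read over the treatment course.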

Assay [2] can be described thus: A CellTox Green Cytotoxicity Assay to monitor cytotoxicity in HEK293 cells - 32 hour (AID 1224881). Further: nearly all actives have a fitted effect of over 40% in size. The essentials:
(§2)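 Fluorescence intensity, read at 0, 8, 16, 24, 32 and 40 h of compound treatment, reflected dye binding to DNA of dead HEK293 cells; compounds (23 nL, DMSO) were added 5 h after plating cells with reagent.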

Assay [3] can be described thus: A CellTox Green Cytotoxicity Assay to monitor cytotoxicity in HepG2 cells - 0 hour (AID 1224882). Further: nearly all actives have a fitted effect of over 35% in size. The essentials:
(§3)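 Using 1536-well format, dye-containing HepG2 suspension was seeded, allowed 5 h at 37 C/5% CO2, dosed by pintool with compounds, positive and negative controls, and imaged for fluorescence across 40 h.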

A short description of assay [4]: A CellTox Green Cytotoxicity Assay to monitor cytotoxicity in HepG2 cells - 32 hour (AID 1224883). Further: nearly all actives have a fitted effect of over 50% in size. The essentials: as §3
Assay [5] can be described thus: A CellTox Green Cytotoxicity Assay to monitor cytotoxicity in HEK293 cells - 8 hour (AID 1224884). Further: nearly all actives have a fitted effect of over 35% in size. Summed up:
as §2

A short description of assay [6]: qHTS RealTime-Glo MT Cell Viability Assay in HepG2 cells - 16 hour (AID 1224885). Further: nearly all actives have a fitted effect of over 50% in size. The essentials:
(§4)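 HepG2 cells (600/well) were dispensed with RealTime-Glo reagents, incubated 5 h at 37 °C, then treated with compounds in DMSO for up to 40 h. Nonlytic NanoLuc luminescence reflecting viable cells was read at each stated time point.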

Assay [7] in a line: qHTS RealTime-Glo MT Cell Viability Assay in HEK293 cells - 24 hour (AID 1224886). Further: nearly all actives have a fitted effect of over 50% in size. Further: potency means the concentration at half of the fitted maximal effect. The essentials:
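HEK293 cells seeded with NanoLuc/prosubstrate reagent, rested 5 h at 37 C, then dosed and kept at 37 C up to 40 h. Nonlytic real-time luminescence from viable cells read at 0, 8, 16, 24, 32 and 40 h.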

Assay [8] in a line: qHTS RealTime-Glo MT Cell Viability Assay in HEK293 cells - 8 hour (AID 1224887). Further: top concentration of the series differs between compounds; nearly all actives have a fitted effect of over 50% in size. The essentials: as §1
Assay [9] can be described thus: A CellTox Green Cytotoxicity Assay to monitor cytotoxicity in HEK293 cells - 16 hour (AID 1224888). Further: nearly all actives have a fitted effect of over 35% in size. Summed up: as §2
Assay [10] in a line: qHTS RealTime-Glo MT Cell Viability Assay in HepG2 cells - 0 hour (AID 1224889). Further: nearly all actives have a fitted effect of over 50% in size. Summed up:
as §4

Assay [11] in a line: A CellTox Green Cytotoxicity Assay to monitor cytotoxicity in HepG2 cells - 8 hour (AID 1224890). Further: nearly all actives have a fitted effect of over 45% in size. Summed up: as §3
The nature of assay [12]: qHTS assay to identify small molecule antagonists of the estrogen receptor alpha (ER-alpha) signaling pathway using the BG1 cell line in the presence of 0.1 nM 17-beta-estradiol - cell viability counter screen (AID 1259241). Further: nearly all actives have a fitted effect of over 40% in size. Summed up: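 Cells were plated and left 24 hr, compounds in DMSO were pinned in, 17beta-estradiol was added to 0.1 nM final, and after 22 hr CellTiter-Fluor reagent was added for 30 min before fluorescence was read.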

A short description of assay [13]: qHTS assay to identify small molecule antagonists of the androgen receptor (AR) signaling pathway using the MDA cell line in the presence of 0.5 nM R1881 - cell viability counter screen (AID 1259242). Further: nearly all actives have a fitted effect of over 45% in size. The essentials:
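Viability of MDA-kb2 cells was multiplexed with the luciferase AR readout; after 16 hr with compounds and R1881 at 0.5 nM final, CellTiter-Fluor fluorescence was recorded.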

Assay [14] is described as follows: qHTS assay to identify small molecule HDAC inhibitors (AID 1259364).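 Further: wild-type HCT-116 cells with endogenous class I/II HDAC activity; top concentration of the series differs between compounds; nearly all actives have a fitted effect of over 45% in size.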 Summed up: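 Read-out: luminescence of HDAC-Glo I/II reagent, 30 min RT, reflecting class I/II deacetylase activity in whole HCT-116 cells pre-exposed 2 h to DMSO-dissolved compounds.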
A short description of assay [15]: qHTS assay to identify small molecule HDAC inhibitors - cell viability counter screen (AID 1259365). Summed up: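 Counter screen in wild-type HCT-116 cells: compounds dissolved in DMSO are pin-transferred onto overnight-plated cells and left 2hr at 37C. ATP-based CellTiter-Glo luminescence then measures viable cells.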
The nature of assay [16]: qHTS assay to identify small molecule agonists of the sonic hedgehog signaling (Shh) pathway - cell viability counter screen (AID 1259366). Further: nearly all actives have a fitted effect of over 50% in size. Summed up:
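Cells are plated at 2,000 per well and left 4hr at 37C, 5% CO2 before compound addition. After 23hr of treatment, CellTiter-Fluor reagent is added for 1hr at 37C and fluorescence is measured.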

The nature of assay [17]: qHTS assay to identify small molecule antagonists of the sonic hedgehog signaling (Shh) pathway - cell viability counter screen (AID 1259367). Further: nearly all actives have a fitted effect of over 55% in size. Summed up: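 NIH/3T3-derived Gli1-Luc reporter cells, 2,000/well, plated 4 hr before compound addition, then stimulated with conditioned medium for 24 hr at 37C. Viability measured in the same wells by CellTiter-Fluor fluorescence, reagent added at 23 hr for 1 hr.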

Assay [18] in a line: qHTS assay to identify small molecule phospholipidosis (PLD) inducers (AID 1259344; active means well fitted curve in the direction sought with a large enough effect; an effect the other way counts as inactive or inconclusive). Summed up:
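HepG2 cells, 900/well, treated with compound plus LipidTOX Red for 24 h at 37 C; amiodarone positive and DMSO negative controls. Fixed with paraformaldehyde/Hoechst, then high-content imaging scored LipidTOX pit count and integrated intensity per well and per cell.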

Assay [19] deals with Estrogen receptor (Homo sapiens) (UniProt P03372). The experiment in a line: qHTS assay to identify small molecule antagonists of the estrogen receptor alpha (ER-alpha) signaling pathway using the BG1 cell line in the presence of 0.1 nM 17-beta-estradiol (AID 1259244). Further: nearly all actives have a fitted effect of over 50% in size. Further: potency means the concentration at half of the fitted maximal effect. The essentials: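 Estradiol at 0.1 nM (final) stimulates the endogenous ER-alpha of VM7Luc4E2 cells carrying an ERE-driven luciferase; compounds are co-incubated 22 h at 37C and luciferase output quantified by luminescence.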
Chain of Estrogen receptor (Homo sapiens) (P03372 whole entry, looked up): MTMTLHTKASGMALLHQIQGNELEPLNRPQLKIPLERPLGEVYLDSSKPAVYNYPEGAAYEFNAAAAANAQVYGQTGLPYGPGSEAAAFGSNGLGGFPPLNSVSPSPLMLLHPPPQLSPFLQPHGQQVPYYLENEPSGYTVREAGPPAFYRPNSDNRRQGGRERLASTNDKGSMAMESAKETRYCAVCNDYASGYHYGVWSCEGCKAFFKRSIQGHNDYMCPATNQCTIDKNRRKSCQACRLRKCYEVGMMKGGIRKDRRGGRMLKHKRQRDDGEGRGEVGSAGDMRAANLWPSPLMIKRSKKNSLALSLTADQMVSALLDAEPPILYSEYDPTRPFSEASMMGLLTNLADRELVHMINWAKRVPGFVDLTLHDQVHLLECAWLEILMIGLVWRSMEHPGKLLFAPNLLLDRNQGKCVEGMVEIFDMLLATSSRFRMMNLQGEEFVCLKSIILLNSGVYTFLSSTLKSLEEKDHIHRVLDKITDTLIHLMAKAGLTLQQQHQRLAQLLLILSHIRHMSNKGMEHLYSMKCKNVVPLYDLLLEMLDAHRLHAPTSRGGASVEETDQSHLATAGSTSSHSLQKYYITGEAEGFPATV

The target of assay [20] is Androgen receptor (Homo sapiens) (UniProt P10275). The experiment in a line: qHTS assay to identify small molecule antagonists of the androgen receptor (AR) signaling pathway using the MDA cell line in the presence of 0.5 nM R1881 (AID 1259243). Further: nearly all actives have a fitted effect of over 50% in size. Summed up:
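Reporter cells cultured without CO2 receive test chemicals, then 0.5 nM R1881 final; after 16 hr at 37C, ONE-Glo is added and light output recorded.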

Inconclusive results are not listed. Active and inactive are the calls of the source. Unless noted, the call rests on the fitted dose curve; in most records, active means well fitted curve in the direction sought with a large enough effect in the repeat runs; inconclusive means weak or mixed curves; inactive means no such curve, though single readings can be large; an effect the other way counts as inactive or inconclusive.

Chain of Androgen receptor (Homo sapiens) (P10275 whole entry, looked up): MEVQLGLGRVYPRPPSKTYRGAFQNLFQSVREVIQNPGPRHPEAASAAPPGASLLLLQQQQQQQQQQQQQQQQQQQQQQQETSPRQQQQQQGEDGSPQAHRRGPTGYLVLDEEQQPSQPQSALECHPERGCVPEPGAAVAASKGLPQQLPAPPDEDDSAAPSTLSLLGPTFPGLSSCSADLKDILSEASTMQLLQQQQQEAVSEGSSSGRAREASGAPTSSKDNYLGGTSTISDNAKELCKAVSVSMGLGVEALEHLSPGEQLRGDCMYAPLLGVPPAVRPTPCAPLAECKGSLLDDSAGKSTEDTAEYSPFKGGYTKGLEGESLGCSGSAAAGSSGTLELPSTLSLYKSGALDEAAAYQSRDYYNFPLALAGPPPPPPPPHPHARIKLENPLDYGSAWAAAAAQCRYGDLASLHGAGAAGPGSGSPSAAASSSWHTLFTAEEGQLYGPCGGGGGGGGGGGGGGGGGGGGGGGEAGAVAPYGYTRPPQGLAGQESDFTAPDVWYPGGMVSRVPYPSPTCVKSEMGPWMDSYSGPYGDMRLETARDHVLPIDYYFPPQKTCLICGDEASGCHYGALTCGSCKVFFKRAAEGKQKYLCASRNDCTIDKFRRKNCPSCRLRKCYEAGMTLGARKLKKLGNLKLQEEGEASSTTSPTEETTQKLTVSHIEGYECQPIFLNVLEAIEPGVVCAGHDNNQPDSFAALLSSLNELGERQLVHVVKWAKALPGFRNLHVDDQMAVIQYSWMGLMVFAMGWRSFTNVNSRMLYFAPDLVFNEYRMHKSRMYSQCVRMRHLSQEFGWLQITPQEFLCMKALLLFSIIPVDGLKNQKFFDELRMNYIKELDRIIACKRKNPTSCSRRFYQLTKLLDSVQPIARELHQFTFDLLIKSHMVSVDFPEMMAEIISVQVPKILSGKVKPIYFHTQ

For the compound `CCO[Si](C)(CCCOCC1CO1)OCC` (stereo unspecified), the Potency entry in assay [1], in [2], in [3], in assay [4], in assay [5] and in assay [6] was “inactive” in each case. In addition, the Potency entry in assay [7], in assay [8], in assay [9], in assay [10], in [11] and in [12] was “inactive” throughout. Further, the Potency result in assay [13], in assay [14], in [15], in assay [16] and in assay [17] was “inactive” throughout.
With `CN=C(N)NC(=O)Nc1c(C)cccc1C`, the Potency entry in assay [1], in assay [2], in assay [3], in assay [4], in assay [5] and in assay [6] was “inactive” in each case. Moreover, the Potency entry in [7], in assay [8], in assay [9], in assay [10], in [11] and in [12] was “inactive” each time. For the same compound, the Potency result in assay [13], in [18], in [14], in [15], in assay [16] and in [17] was “inactive” throughout.
As for `O=S(=O)(O)CO`, the Potency entry in [1], in assay [2], in [3], in [4], in assay [5] and in [6] was “inactive” throughout. In addition, the Potency entry in [7], in assay [8], in assay [9], in [10], in [11] and in assay [12] was “inactive” in each case. In addition, the Potency result in assay [13], in assay [14], in [15], in assay [16] and in [17] was “inactive” each time.
As for `CCCCCc1ccco1`, the Potency entry in assay [1], in [2], in assay [3], in assay [4], in [5] and in [6] was “inactive” each time. In addition, the Potency entry in assay [7], in [8], in assay [9], in assay [10], in assay [11] and in assay [12] was “inactive” in each case. The Potency entry in assay [13], in assay [14], in assay [15], in assay [16] and in [17] was “inactive” throughout.
For `Cc1ccc(N(CC2=NCCN2)c2cccc(O)c2)cc1`, the Potency result in [1], in [2], in assay [3], in [4], in [5] and in assay [6] was “inactive” each time. The Potency entry in assay [7], in [8], in [9], in assay [10], in [11] and in assay [12] was “inactive” throughout. Besides, the Potency result in assay [13], in assay [18] and in assay [15] was “inactive” in each case.
With `CCOC(=O)c1c(N)sc2c1CCN(Cc1ccccc1)C2`, the Potency entry in [1], in assay [2], in assay [3], in assay [4], in assay [5] and in assay [6] was “inactive” in each case. The Potency entry in assay [9], in assay [10], in assay [11], in [12], in assay [13] and in assay [18] was “inactive” each time. Moreover, the Potency result in [14], in assay [15] and in assay [16] was “inactive” each time. The figures for the Potency in [7] and in [19] were 19 µM (active) and 29.8 µM (active), respectively.
Consider `Cc1cn([C@H]2C[C@H](F)[C@@H](CO)O2)c(=O)[nH]c1=O`, for which the Potency entry in assay [1], in assay [2], in assay [3], in [4], in assay [5] and in assay [6] was “inactive” each time. The Potency entry in assay [7], in assay [8], in assay [9], in assay [10], in assay [12] and in assay [13] was “inactive” in each case. In addition, the Potency entry in assay [20], in assay [19], in assay [18], in assay [14], in assay [15] and in [16] was “inactive” throughout. Moreover, in assay [17], the Potency entry is “inactive”.
With `C1CCCCC1`, the Potency result in [1], in [2], in assay [3], in assay [4], in [5] and in assay [6] was “inactive” each time. In addition, the Potency entry in assay [7], in [8], in assay [9], in assay [10], in assay [11] and in assay [12] was “inactive” each time. Moreover, the Potency entry in assay [13], in assay [15], in assay [16] and in assay [17] was “inactive” in each case.
